TCR activator – activates T cell receptor signaling | primary human leukocytes, anti-CD3, IL-2 HTRF, 48 h | Potency, µM (doses to about 9.22 µM), usual class: activators | 330,000 tested, under 10 active | AID 504894; active = well fitted activation curve with a large enough effect
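Human primary leukocytes + a-CD3 beads + cpd, 48 hr; IL-2 in supernatant by HTRF (ex 320nm / em 665nm). No co-stimulatory signal supplied.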
TSHR antagonist – blocks TSH signaling through the human TSH receptor. P16473. TSHR-expressing cells, TSH-stimulated cAMP HTRF, 2 h; active compounds read low. activity change, negative = inhibition, % at 11.5 µM. 0.2% of 330,000 active. AID 504810;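 active = activity change below a set negative limit, meaning inhibition stronger than a set level, cut at about -70% in these data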
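Competitive HTRF cAMP read-out (cryptate anti-cAMP antibody, cAMP-d2; 30 min, room temperature) in freshly harvested TSHR cells. Compounds added before TSH at EC80 (4nM final), followed by 2 hours' incubation at 37 deg C.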
CCT chaperon mod – cytosolic chaperonin activity modulation; purified chaperonin ATPase assay, HTRF ADP detection, 30 min; activity change, % (test concentration not listed), hits read low; 0.3% of 360,000 active; AID 651819; in the data active = activity change below about -30%
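First, chaperonin was dispensed at 40 nM or 20 nM final depending on batch activity. Next, compounds were pinned at 76 uM and ATP added at 10 uM. After 30 min at 37 °C, ADP detection reagents ran 30 min at ambient temperature.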
pAkt inh – Akt phosphorylation inhibition | Neuro2A IGF-stimulated pAkt S473 HTRF, 20 min; active compounds read low | activity change, % for hits at 50 µM | 0.32% of 360,000 active; in the data active = activity change below about -80%
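Neuro2A cells in DMEM with 0.5% FBS, overnight at 37 deg C, given compound at single 50 µM final, then IGF (6 nM final) for 20 min at 37 deg C. Lysed; phospho-Akt Ser473 by HTRF after 24 h, 665/615 ratio.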
Large screens that a line does not name were inactive. A selection: hits, their analogues and other compounds. The true share with any hit is near 0.74%.

CCOc1ccc(CCNC(=O)c2ccc3c(=O)[nH]c4c(C(=O)NC(C)C)sc(=S)n4c3c2)cc1	TSHR antagonist -85.5 (no result: pAkt inh)
CSc1ccc(C2Nc3cccc4cccc(c34)N2)cc1	none
O=C1C2C3C=CC(CC3)C2C(=O)N1c1ccc(F)cc1 (stereo not given)	none (no result: TCR activator)
Cc1cccc(-n2c(O)c(/C=N/NC(=O)c3ccccc3Cl)c3ccccc3c2=O)n1	CCT chaperon mod -46.4
Cc1ccc(NC(=O)c2ccc(-n3cccn3)c([N+](=O)[O-])c2)cc1C	pAkt inh -110.1%
O=C(c1ccc2c(c1)OCO2)N1CCN(c2ccc(Cl)cc2)CC1	none
CCCCC(=O)Nc1ccc(NC(=O)c2ccccc2OC)cn1	pAkt inh -108.3%
COc1ccc(C(C(=O)NC(C)(C)C)N(CCc2ccccc2)C(=O)CCC(=O)Nc2cc(C)on2)cc1 (stereo not given)	TSHR antagonist -106
Cc1c(O)c(CN2CCCC2)cc2c3c(c(=O)oc12)CCC3	none
Cn1c(CSc2nc3ccccc3s2)nnc1SCC(=O)NCCCN1CCOCC1	pAkt inh -136.0%
N#CC(c1ccccc1)c1ccc2c(C(F)(F)F)cc(C(F)(F)F)nc2n1 (stereo not given)	none
CCc1cc(=O)oc2c(C)c(O)c(CN3CCCCC3)cc12	pAkt inh -93.2%
C=CCNC(=S)NNc1nc(N2CCCC2)nc(N2CCCC2)n1	CCT chaperon mod -53.9 (no result: TCR activator)
CC(Cc1cccs1)NC(=O)Nc1ccc(Cl)c(Cl)c1 (stereo not given)	pAkt inh -103%
CC(Cc1cccs1)NC(=O)Nc1ccc(Cl)cc1 (stereo not given)	none
CCOc1ccc(C2CC(=O)NC3=C2C(=O)CCC3)cc1Cl (stereo not given)	pAkt inh -107.0%
CCCCNC(=O)c1sc(=S)n2c1[nH]c(=O)c1ccccc12	TSHR antagonist -73.9
CC(CCc1ccccc1)NC(=O)C(Cc1ccccc1)NC(N)=O (stereo not given)	none
Cc1ccc(C)c(CSC2=NN3CCCC(=O)N=C3S2)c1	none
COC(=O)c1ccc(NC(=S)N2CCN(C(=O)c3ccco3)CC2)cc1	CCT chaperon mod -40
Nc1c(C(=O)Nc2ccccc2F)sc2nc(Cc3ccccc3)cc(C(F)(F)F)c12	pAkt inh -108.5%
Cc1ccc(S(=O)(=O)c2c(N)n(-c3ccccc3)c3nc4ccccc4nc23)cc1	CCT chaperon mod -34.9
CCOCCCNC(=S)Nc1ccc(S(N)(=O)=O)cc1	none
CC(C(N)=O)N1C(=O)NC2(CCCc3ccccc32)C1=O (stereo not given)	none
Nc1nc(SCC(=O)N2CCN(c3ccccc3)CC2)n[nH]1	none
CN1CCN(C(=O)c2ccccc2N(Cc2ccccc2)S(=O)(=O)c2ccccc2)CC1	none
COc1ccccc1CNS(=O)(=O)c1ccc(-n2cccn2)cc1	TSHR antagonist -110.5
O=c1oc2ccccc2cc1-c1nc(-c2cccs2)cs1	none
CSCC(=O)N1CCC(CCC(=O)NC2CC2)CC1	CCT chaperon mod -53.0 (no result: pAkt inh)
COC(=O)c1nc2n(n1)C(c1cccc(Cl)c1)C1=C(CCCC1=O)N2 (stereo not given)	TSHR antagonist -85.4
CC(C)(C)C(C(=O)n1cccc1C#N)c1ccccc1 (stereo not given)	none
Cc1cccc(C)c1NC(=O)c1cc2c(=O)c3ccccc3oc2nc1C(F)(F)F	none
COc1cc(NS(=O)(=O)c2ccc(NC(=O)COc3ccccc3Cl)cc2)nc(OC)n1	pAkt inh -125%
COc1ccc(OC)c(S(=O)(=O)NC2CCSc3ccccc32)c1 (stereo not given)	none
CCCOc1cccc(C(=O)N/N=C/c2coc3ccccc3c2=O)c1	CCT chaperon mod -36.7
N#CCc1nc(-c2cc3ccccc3oc2=O)cs1	CCT chaperon mod -32.0
COc1cccc(-c2cnc3c(NC=O)cc(-c4ccc(OC)cc4OC)cn23)c1	CCT chaperon mod -34.9 (no result: TCR activator, TSHR antagonist)
CC1=C(C(=O)OCC2CCCO2)C(c2ccccc2Cl)NC(=O)N1 (stereo not given)	pAkt inh -98.7%
O=[N+]([O-])c1ccccc1OCCOc1ccccc1[N+](=O)[O-]	none
CCOC(=O)c1ccc(COC(=O)CCc2nc3ccccc3[nH]c2=O)o1	pAkt inh -103%
CCOC(=O)C(C)Oc1ccc(NC(=O)C(Cl)Cl)cc1 (stereo not given)	none
COC(=O)c1sccc1NC(=O)c1cc(-c2ccc(C)cc2C)nc2ccccc12	pAkt inh -117.0%
CC1CCCCCCC1OC(=O)c1ccccc1C(=O)O (stereo not given)	none (no result: TSHR antagonist)
O=C(NNC(=S)NC1CCCCC1)c1sc2ccccc2c1Cl	none
O=Nc1ccc2oc(=O)ccc2c1	none (no result: TCR activator, CCT chaperon mod, pAkt inh)
CCCC(=O)OCCNc1cc(Sc2nccn2C)c2nonc2c1[N+](=O)[O-]	TSHR antagonist -93.3
CCc1ccc(OCC(=O)NNC(=O)c2ccc(NC(=O)C3CC3)cc2)cc1	none
O=c1n(Cc2ccccc2)c(O)c2n1Cc1ccccc1N=C2c1ccccc1	CCT chaperon mod -40 (no result: TCR activator, TSHR antagonist)
Cc1sc2nc(-c3ccc(Br)cc3)oc(=O)c2c1C	CCT chaperon mod -38
O=C(Nc1nc2c(s1)CCCC2)c1cccc(S(=O)(=O)N2CCCc3ccccc32)c1	none
CCS(=O)(=O)N1CCC(C(=O)Nc2cccc(F)c2)CC1	CCT chaperon mod -53.8
COc1ccc(C)cc1NC(=O)c1ccccc1NS(=O)(=O)c1ccc(Cl)s1	TSHR antagonist -76
O=C(CCC(=O)c1cccs1)NCc1cccc(C(F)(F)F)c1	none
C=C(C)Cn1c(CCNC(=O)CCC)nc2ccccc21	pAkt inh -103.6%
Cc1cc(NC(=O)CSc2ncc(C(=O)O)n2-c2ccc(F)cc2)no1	none (no result: TSHR antagonist)
CCCN1C(=O)c2ccccc2NC1c1ccc(OC)cc1O (stereo not given)	CCT chaperon mod -85.5
Cn1c(N)c(C(=O)COC(=O)C2CCC(C(C)(C)C)CC2)c(=O)n(C)c1=O (stereo not given)	pAkt inh -107.7%
CCN1CCN(C(=S)c2ccc(Cl)cc2)CC1	pAkt inh -115%
NS(=O)(=O)c1ccc(CNC(=S)NCc2ccc(F)cc2)cc1	none
CC(=O)C1C(c2ccc(Cl)cc2)c2c(noc2C)CC1(C)O (stereo not given)	none
CCCCn1c(SCC(=O)Nc2cc(C)on2)nc2ccccc2c1=O	pAkt inh -105%
CCCSc1cc(NCCOC(C)=O)c([N+](=O)[O-])c2nonc12	none
CCc1nnc(NC(=O)c2oc3ccc(Br)cc3c2C)s1	CCT chaperon mod -34
COc1ccc2cc(/C=C3\SC(=S)NC3=O)c(N3CCOCC3)nc2c1	TSHR antagonist -80.3
CC(C)(C)c1cc2nc3c(c(=O)n2[nH]1)CN(Cc1ccccc1)C3=O	TSHR antagonist -79
COc1ccc(CN2CCc3c([nH]c4ccccc34)C2)c(OC)c1C	none (no result: TCR activator)
CC(C)c1ccc(N(CC(=O)N2CCN(Cc3ccccc3)CC2)S(C)(=O)=O)cc1	CCT chaperon mod -94.7
COc1ccc(NC(=S)N(CCC(C)C)C2CCN(C(C)C)CC2)cc1	none
CCn1c(CSc2nc3ccccc3s2)nnc1SCC(=O)NCC(=O)OC	none
